IP6K1 inhibitor: Primary qHTS assay for small molecule inhibitors of Inositol hexaphosphate kinase 1 (IP6K1); 140,000 tested, 0.81% active; activity change, % (series mostly up to about 58 µM); IP6K1 kinase, ADP-Glo luminescence, 2 h; active compounds read low; Inositol hexakisphosphate kinase 1 (Homo sapiens), Q92551; in the data active = activity change below about -25%
Target sequence (Q92551 whole entry, looked up): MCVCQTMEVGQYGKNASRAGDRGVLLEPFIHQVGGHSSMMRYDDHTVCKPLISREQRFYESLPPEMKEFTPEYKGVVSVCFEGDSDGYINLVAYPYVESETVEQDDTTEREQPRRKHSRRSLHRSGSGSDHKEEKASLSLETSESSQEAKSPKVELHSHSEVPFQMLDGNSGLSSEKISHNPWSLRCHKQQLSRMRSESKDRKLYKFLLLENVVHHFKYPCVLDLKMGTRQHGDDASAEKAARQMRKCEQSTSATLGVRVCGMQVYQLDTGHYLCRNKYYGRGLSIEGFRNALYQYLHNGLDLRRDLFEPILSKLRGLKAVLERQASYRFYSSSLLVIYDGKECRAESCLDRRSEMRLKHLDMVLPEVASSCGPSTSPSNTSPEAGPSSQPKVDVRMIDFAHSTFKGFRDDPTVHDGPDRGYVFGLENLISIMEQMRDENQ
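ADP-Glo luminescence measures ADP made by human IP6K1 during a 2 h RT reaction with ATP/IP6 (mix at 1.3 mM/130 uM); top library doses 57.5 and 19.1 uM final.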
HEK293 viab: GF-AFC viability counterscreen for inhibitors of alpha-synuclein gene (SNCA) expression; HEK-293-SNCA-luc viability, GF-AFC fluorescence, 24 h; Potency, µM (top dose mostly 57.1 µM), for inactives: top-dose activity change, negative = cytotoxicity, usual class: cytotoxic; 150,000 tested, 0.12% active;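 note: potency is the fitted concentration of half-maximal effect; 0% = DMSO-treated cells and -100% = medium-only wells without cells; nearly all actives have a fitted effect of over 30% in size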
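Cytotoxicity counterscreen: after 24 h compound treatment of genome-edited SNCA-luciferase HEK-293 cells, live-cell protease substrate GF-AFC read by fluorescence after 30 min; activity scaled between DMSO (0%) and medium-only (-100%), curves Hill-fitted.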
SNCA expr inh: Primary qHTS assay for inhibitors of alpha-synuclein gene (SNCA) expression. HEK-293 SNCA-luciferase knock-in, luminescence, 24 h. 140,000 tested, 0.17% active. Potency, µM (series often up to 57.2 µM), for inactives: at the highest dose activity change, negative = inhibition, hits mostly inhibitors;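 note: potency is the fitted concentration of half-maximal effect; plate controls were DMSO cells for no effect and cell-free wells for full effect; nearly all actives have a fitted effect of over 45% in size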
GPT2 inhibitor: Primary qHTS assay for inhibitors of Glutamate pyruvate transaminase 2 (GPT2). Potency, µM (doses to about 57.7 µM), inactives show at the top dose activity change, negative = inhibition, most hits filed as inhibitors. AID 1671188, 2021. Alanine aminotransferase 2 (Homo sapiens), Q8TD30. 100,000 tested, 0.25% active. Recombinant GPT2, coupled pyruvate oxidase/HRP Amplex Red fluorescence; note: potency is the fitted concentration of half-maximal effect; nearly all actives have a fitted effect of over 60% in size
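GPT2 10ng/uL, a-KG 250uM, L-Ala 2mM, HEPES pH7.5 + 0.0001% Tween; 30 min RT. Then Amplex mix (PO/HRP/ThPP), 30 min RT dark, fluorescence. AOA 50uM used as positive control.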
IP6K1 inh cnf: Confirmatory qHTS assay for small molecule inhibitors of Inositol hexaphosphate kinase 1 (IP6K1) | recombinant IP6K1 kinase, ADP-Glo luminescence, 2 h | Potency, µM (titrated, usually from 49 µM), for the others: top-dose activity change, negative = inhibition, hits mostly inhibitors | 1,200 tested, 13% active | shares compounds with IP6K1 inhibitor | AID 1645852, 2021; note: potency is the fitted concentration of half-maximal effect; nearly all actives have a fitted effect of over 65% in size
* = called active by the depositor; i = inactive; u = inconclusive; x = no result given; [ ] = remark or other dose. The list is not random: actives were taken first. Their share in the collection is about 1%. Unless noted, calls come from the whole dose curve; as a rule, active = well fitted curve in the direction sought with a large enough effect; inconclusive = small, poorly fitted or top-dose-only effect, or another doubt; inactive = no such curve, though single readings can be large; an effect the other way counts as inactive or inconclusive. Unless noted, % is set by controls: 0 for no effect and ±100 for the full control effect.

SMILES	IP6K1 inhibitor	HEK293 viab	SNCA expr inh	GPT2 inhibitor	IP6K1 inh cnf
COc1cccc(CNC(=O)c2ccc3nnc(-c4cccc(C(F)(F)F)c4)n3c2)c1	-9.1	-16.2%	u	i	x
O=C1N(CC2CC2)CCCC12CCN(S(=O)(=O)N1CCOCC1)C2 (centres undefined)	-3.3	-0.9%	7.8%	i	x
COc1ccc(-c2nc(SCC(=O)Nc3cccc(C(C)=O)c3)n[nH]2)cc1	-33.4*	-23.5%	-1.1%	x	u
O=C1c2cccc(O)c2C(=O)c2c(O)cccc21	-0.2	8.5%[23.9 µM]	10.3%[25.6 µM]	i	x
O=C(O)c1ccccc1O	-4.5	7.4%[23.9 µM]	-53.5%[25.6 µM]	i	x
Cc1cn2c(=O)c(S(=O)(=O)NCCc3ccc(Cl)cc3)c(C)nc2s1	-6.1	4.2%	13.2%	x	x
Cc1ccc(CNC(=O)c2ccc3c(c2)NC(=O)C(CS(=O)(=O)Cc2cccc(F)c2)N3)cc1 (centres undefined)	-35.3*	-9.1%	-15.1%	x	-2.9%
O=C(CN1C(=O)COc2ccc(S(=O)(=O)NC3CCCC3)cc21)Nc1ccc(Cl)cc1F	-27.9*	-29.7%	10.2%	x	12.7%
COc1cccc(NC(=O)C2CCCN(S(=O)(=O)c3ccc4[nH]c(=O)ccc4c3)C2)c1 (centres undefined)	-32.6*	-10.0%	2.4%	x	-0.2%
Cc1ccc(CC(=O)NCc2nc(-c3ccccc3)no2)cc1	-26.6*	10.5%	13.8%	x	-14.7%
CC1CN(C(=O)CCC(=O)NCc2ccccc2)c2cc(Cl)ccc2O1 (centres undefined)	-4.7	7.5%	-6.4%	x	x
Cc1ccc(OCc2nc(-c3ccc(C(=O)NCc4ccc(OC(C)C)cc4)cc3)oc2C)cc1	-11.1	-3.2%	-24.1%	x	x
Cc1ccc(CNS(=O)(=O)c2c(C)nc3sc(C)cn3c2=O)cc1	-26.7*	8.9%	-0.1%	x	5.1%
O=C(O)c1cc(O)c(O)c(O)c1	-28.4*	5.9%[23.9 µM]	-42.0%[25.6 µM]	u	-11.0%
COc1ccccc1-c1cccc(CN2CCCC(C(=O)NCc3ccccc3)C2)c1 (centres undefined)	5.9	-21.5%	-4.8%	i	x
O=C(NCc1ccc(C(F)(F)F)cc1)C1CCCN(c2nccc(Nc3ccccc3F)n2)C1 (centres undefined)	-4.9	5.0%[12.5 µM]	-10.2%	i	x
Cc1nc(-c2ccc(OCC(C)C)c(C#N)c2)sc1C(=O)O	-49.1*	5.7%[23.9 µM]	45.7%[25.6 µM]	i	6.51µM*
COCC(=O)N[C@@H]1C[C@H](COC)[C@@H](O)[C@H]1O	-0.1	4.5%[87.6 µM]	2.2%[87.6 µM]	i	x
Cc1ccc2c(c1)C(c1ccc(F)cc1)N(C(=O)c1cccc(C(F)(F)F)c1)CC(=O)N2 (centres undefined)	-26.0*	-28.1%	u	x	u
Cc1cc(NC(=O)c2cc(-c3ccc[nH]3)n[nH]2)ccc1F	21.8	-0.9%	69.4%	-9.3%	x
O=C1Nc2nc(-c3c(O)cccc3OCC3CC3)cc([C@@H]3CCCNC3)c2CO1	-10.7	u	x	i	-16.8%
CN1CC2(CCCN(CC3CC3)C2)c2cc(C(=O)NCCc3ccccc3)ccc21 (centres undefined)	2.9	-12.4%[87.6 µM]	9.2%[87.6 µM]	i	x
Cc1nn(-c2ccccc2)c2c1C(C)N(C1CCN(C(=O)c3ccccc3)CC1)C2=O (centres undefined)	-7.4	x	x	x	x
Cc1ccc(C(=O)Nc2nc3nc(C)cc(=O)n3[nH]2)cc1	-26.8*	0.5%	17.6%	x	-18.2%
COc1ccc(OC(=O)c2nc(SCc3ccc(C)cc3)ncc2Cl)cc1	-28.2*	4.6%	6.1%	x	-2.7%
SMILES	IP6K1 inhibitor	HEK293 viab	SNCA expr inh	GPT2 inhibitor	IP6K1 inh cnf
CCOc1cccc(-c2nc3ccccc3c(=O)o2)c1	-29.1*	8.0%	93.5%	x	u
COc1ccc(NC(=O)CN2CCN(S(=O)(=O)c3ccc(Br)cc3)CC2)cc1	-29.5*	-0.4%	14.2%	x	-14.5%
Cc1cc(C)c(CNC(=O)c2cc(-c3cccnc3)cc3c2OCCN3C)c(=O)[nH]1	-28.1*	-11.6%[87.6 µM]	16.8%[87.6 µM]	4.6%[88.5 µM]	-29.7%
C[C@]1(C2CCCC2)Cc2cc(OCC(=O)O)c(Cl)c(Cl)c2C1=O	-41.8*	4.0%	x	-12.6%	7.31µM*
Cn1ncc2c(C(=O)NC3CCCC3)cc(-c3ccccc3F)nc21	9.8	x	x	x	x
CC(=O)Nc1ccc(-n2c(CCC(=O)O)ccc2-c2ccc(C)cc2)cc1	15.9	-1.7%	-16.9%	x	x
CCN(CC)C(=O)c1ccc(Nc2nc(OCC3CCCCC3)c3[nH]cnc3n2)cc1	-40.5*	-25.5%	x	i	10.3µM*
Cn1ncc2c(C(=O)NCc3cccc(Cl)c3)cc(C(C)(C)C)nc21	-3.2	4.2%[87.6 µM]	-32.0%[87.6 µM]	i	x
COc1ccc(F)cc1-c1ccc(CN2CCC(NC(=O)c3ccccc3Cl)C2)cc1 (centres undefined)	5.6	x	x	x	x
CCN(C(=O)CSc1nc(-c2ccccc2)no1)c1cccc(C)c1	-43.6*	u	u	x	30.6%
COC[C@H]1C[C@@H](N(C)C)[C@H](O)[C@@H]1O	-25.4*	4.3%[87.6 µM]	18.2%[87.6 µM]	i	u
Cc1ccc(Nc2ccnc(N3CCN(C(=O)c4ccccc4C)CC3)n2)cc1	8.7	5.0%	-8.5%	-2.9%	x
CC1CN(C(=O)CCC(=O)NCc2ccc(F)cc2)c2cc(Cl)ccc2O1 (centres undefined)	-25.2*	-4.2%	24.5%	x	-6.9%
c1ccc(-c2cnc(Nc3ccc(OCCN4CCCC4)cc3)s2)cc1	-5.1	-8.3%	x	u	x
Cc1cccc(-c2nnc(SCCC(=O)O)o2)c1	-37.3*	14.0%	u	x	u
O=C(NCCCN1CCCCCC1)c1ccc2c(c1)sc1nc(-c3ccccc3)cn12	-50.3*	u	-35.3%	x	u
COc1ccnc(-c2nnc3ccc(N(C)c4ccccc4)nn23)c1	-38.6*	u	u	0.6%[88.5 µM]	u
CCN1C[C@H]2COc3ccccc3[C@H]2N(C(=O)c2ccccc2OC)CCC1=O	3.7	x	x	x	x
Cc1ccc(CCNC(=O)c2nn(C)c3c2CSc2ccccc2-3)cc1	-28.9*	8.1%	9.6%	x	-17.6%
Cc1ccsc1CN1CCCC(c2nc(-c3cccnc3)no2)CCNC(=O)CC1 (centres undefined)	9.9	-6.6%	13.1%	i	x
COc1cccc(CNC(=O)Nc2cc(C(=O)NCc3cccc(F)c3)ccc2N2CCCC2)c1	-25.6*	u	6.9%	x	2.0%
C=CCN(C)C(=O)[C@@H](C)C1CC[C@@]2(C)Cc3sc(NCCCC)nc3[C@@H](C)[C@@H]2[C@H]1O (some centres undefined)	9.3	-17.4%[87.6 µM]	-0.9%[87.6 µM]	u	x
